# Measurements published in PubChem BioAssay.
# Active and inactive are the calls of the source.
# Columns and labels:
# [1] = binders of probe aFSTL3 on microarray, primary screen, stem cell growth factor project, biochemical, small-molecule microarray, fluorescence 635/667 (AID 1064); conditions: higher = more signal;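 further: measures binding of the biotinylated anti-FSTL3 antibody to printed compounds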
# [2] = binders from COS7 lysate, DM2A8 probe, primary screen, torsin A project, cell lysate, small-molecule microarray, fluorescence 635/667 (AID 1065); conditions: higher = more signal, COS7 lysate expressing mutant human TOR1A
# [3] = binders of probe aFGF2 on microarray, primary screen, stem cell growth factor project, biochemical, small-molecule microarray, fluorescence 635/667 (AID 1067); conditions: higher = more signal;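 further: measures binding of biotinylated aFGF2 protein to printed compounds on slides; z-score merges feature fluorescence and signal-to-noise across triplicate slides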
# [4] = binders of probe aFGF10 on microarray, primary screen, stem cell growth factor project, biochemical, small-molecule microarray, fluorescence 635/667 (AID 1071); conditions: higher = more signal;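 further: score merges 667 nm spot intensity and signal to noise from triplicate slides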
# [5] = target: Neurogenic locus notch homolog protein 2 (Homo sapiens) (UniProt Q04721); test: Notch2 binders on small-molecule microarrays, primary screen, biochemical, small-molecule microarray, 635 nm fluorescence, stem cell growth factors (AID 1073); conditions: Notch2 binding, higher = more signal
# Neurogenic locus notch homolog protein 2 (Homo sapiens), sequence (Q04721 whole entry, looked up, canonical isoform): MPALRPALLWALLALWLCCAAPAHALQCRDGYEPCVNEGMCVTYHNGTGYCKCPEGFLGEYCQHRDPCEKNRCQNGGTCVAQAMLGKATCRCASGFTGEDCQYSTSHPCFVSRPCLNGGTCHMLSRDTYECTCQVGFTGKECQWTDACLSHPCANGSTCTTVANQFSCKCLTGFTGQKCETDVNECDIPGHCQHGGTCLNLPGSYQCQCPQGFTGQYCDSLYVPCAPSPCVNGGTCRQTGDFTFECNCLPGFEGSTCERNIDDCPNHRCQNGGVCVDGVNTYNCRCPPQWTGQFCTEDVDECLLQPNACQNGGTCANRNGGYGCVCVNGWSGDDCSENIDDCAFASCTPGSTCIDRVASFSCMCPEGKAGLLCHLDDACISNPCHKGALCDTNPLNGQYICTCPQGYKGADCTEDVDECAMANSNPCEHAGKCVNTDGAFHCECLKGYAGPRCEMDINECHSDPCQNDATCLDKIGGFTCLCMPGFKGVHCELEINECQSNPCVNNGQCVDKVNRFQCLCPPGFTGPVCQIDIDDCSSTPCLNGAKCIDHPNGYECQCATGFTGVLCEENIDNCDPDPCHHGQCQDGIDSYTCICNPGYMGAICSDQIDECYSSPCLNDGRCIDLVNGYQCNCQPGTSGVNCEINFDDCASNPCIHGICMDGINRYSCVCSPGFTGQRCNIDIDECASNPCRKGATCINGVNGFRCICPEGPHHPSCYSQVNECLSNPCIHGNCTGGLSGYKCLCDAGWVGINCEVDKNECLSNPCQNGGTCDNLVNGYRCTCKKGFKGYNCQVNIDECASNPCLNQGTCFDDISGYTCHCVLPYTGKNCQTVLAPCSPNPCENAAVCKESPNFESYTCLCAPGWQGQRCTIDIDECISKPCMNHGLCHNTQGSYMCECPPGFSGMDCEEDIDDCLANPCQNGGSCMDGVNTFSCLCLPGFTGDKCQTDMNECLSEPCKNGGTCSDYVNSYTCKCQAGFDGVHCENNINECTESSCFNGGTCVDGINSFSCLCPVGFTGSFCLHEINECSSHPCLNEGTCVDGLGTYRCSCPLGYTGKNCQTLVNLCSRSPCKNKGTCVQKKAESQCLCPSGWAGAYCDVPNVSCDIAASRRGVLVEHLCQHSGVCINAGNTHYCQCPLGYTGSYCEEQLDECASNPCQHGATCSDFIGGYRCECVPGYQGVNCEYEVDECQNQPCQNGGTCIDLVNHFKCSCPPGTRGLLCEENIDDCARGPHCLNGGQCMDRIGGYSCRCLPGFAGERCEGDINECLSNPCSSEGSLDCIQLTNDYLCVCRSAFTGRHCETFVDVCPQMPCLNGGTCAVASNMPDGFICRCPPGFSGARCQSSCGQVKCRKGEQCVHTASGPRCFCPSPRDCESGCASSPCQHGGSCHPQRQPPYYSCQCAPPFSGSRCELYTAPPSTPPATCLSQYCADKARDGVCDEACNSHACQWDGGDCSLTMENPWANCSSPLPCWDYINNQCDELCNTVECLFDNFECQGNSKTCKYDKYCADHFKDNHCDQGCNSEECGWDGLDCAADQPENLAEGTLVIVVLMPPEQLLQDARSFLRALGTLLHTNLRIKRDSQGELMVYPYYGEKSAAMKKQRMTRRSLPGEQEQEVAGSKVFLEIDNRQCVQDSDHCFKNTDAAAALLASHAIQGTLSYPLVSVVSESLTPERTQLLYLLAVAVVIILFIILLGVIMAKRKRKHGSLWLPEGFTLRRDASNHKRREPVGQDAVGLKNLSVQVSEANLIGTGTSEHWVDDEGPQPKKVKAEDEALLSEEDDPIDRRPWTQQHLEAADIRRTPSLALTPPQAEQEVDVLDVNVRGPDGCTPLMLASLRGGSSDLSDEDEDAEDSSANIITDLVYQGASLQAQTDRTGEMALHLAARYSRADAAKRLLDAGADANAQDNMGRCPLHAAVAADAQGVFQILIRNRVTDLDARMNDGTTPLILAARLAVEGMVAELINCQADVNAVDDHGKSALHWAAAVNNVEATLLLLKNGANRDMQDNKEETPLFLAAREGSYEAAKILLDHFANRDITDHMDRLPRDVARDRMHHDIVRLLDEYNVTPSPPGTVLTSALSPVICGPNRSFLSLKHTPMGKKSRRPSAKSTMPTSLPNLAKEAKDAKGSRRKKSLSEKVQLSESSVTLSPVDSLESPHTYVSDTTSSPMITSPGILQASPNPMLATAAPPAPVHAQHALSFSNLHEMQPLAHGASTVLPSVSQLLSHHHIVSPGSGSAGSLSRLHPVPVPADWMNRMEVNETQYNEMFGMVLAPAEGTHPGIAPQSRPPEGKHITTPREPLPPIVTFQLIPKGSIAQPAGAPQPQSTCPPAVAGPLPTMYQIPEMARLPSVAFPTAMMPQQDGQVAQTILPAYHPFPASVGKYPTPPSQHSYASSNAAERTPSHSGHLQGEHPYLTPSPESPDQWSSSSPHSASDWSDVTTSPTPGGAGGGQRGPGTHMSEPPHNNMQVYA
# [6] = target: Pro-neuregulin-1, membrane-bound isoform (Homo sapiens) (UniProt Q02297); test: NRG1 binders on small-molecule microarrays, primary screen, psychiatric disease protein project, biochemical, small-molecule microarray, fluorescence 635/667 (AID 1075); conditions: NRG1 binding, 635 nm fluorescence, higher = more signal;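 further: score combines 667 nm spot fluorescence with signal to noise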
# Pro-neuregulin-1, membrane-bound isoform (Homo sapiens), sequence (Q02297 whole entry, looked up, the tested form may be a part, canonical isoform): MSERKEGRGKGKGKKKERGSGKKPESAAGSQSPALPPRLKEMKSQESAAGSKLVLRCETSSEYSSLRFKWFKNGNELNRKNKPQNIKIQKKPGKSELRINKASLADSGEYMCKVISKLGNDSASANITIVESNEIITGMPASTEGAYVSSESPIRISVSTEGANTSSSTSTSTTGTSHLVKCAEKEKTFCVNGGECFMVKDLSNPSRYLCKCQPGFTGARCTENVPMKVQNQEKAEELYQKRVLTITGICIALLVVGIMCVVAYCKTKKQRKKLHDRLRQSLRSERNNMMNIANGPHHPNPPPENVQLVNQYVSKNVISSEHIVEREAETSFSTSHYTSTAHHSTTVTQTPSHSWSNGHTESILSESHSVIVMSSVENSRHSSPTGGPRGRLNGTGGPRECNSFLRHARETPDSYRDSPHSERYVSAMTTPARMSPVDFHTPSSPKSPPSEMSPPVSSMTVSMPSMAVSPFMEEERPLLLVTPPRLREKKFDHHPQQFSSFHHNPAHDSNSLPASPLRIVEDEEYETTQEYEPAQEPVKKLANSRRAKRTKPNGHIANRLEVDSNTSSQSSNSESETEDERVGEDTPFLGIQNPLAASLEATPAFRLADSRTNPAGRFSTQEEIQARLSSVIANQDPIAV
# [7] = tested on: Neuregulin-1 EGF-like domain; test: binders of neuregulin-1 EGF-like domain, primary screen, biochemical, small-molecule microarray, 635 nm fluorescence (AID 1081); conditions: small-molecule microarray binding, higher = more signal;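 further: binding of the protein to compounds printed on small-molecule microarray slides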
# [8] = FRG1 promoter luciferase signal modulators, primary screen, FRG1 inhibition for FSHD, cell-based, C2C12 myotubes, firefly/Renilla luciferase, luminescence (AID 1084); conditions: higher = more signal, called active from +8 up or from −8 down
# [9] = binders of probe aFST on microarray, primary screen, stem cell growth factor project, biochemical, small-molecule microarray, fluorescence 635/667 (AID 1086); conditions: higher = more signal;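 further: score merges 667 nm fluorescence with signal-to-noise of each printed compound spot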
# [10] = binders of probe aHhip on microarray, primary screen, stem cell growth factor project, biochemical, small-molecule microarray, fluorescence 635/667 (AID 1087); conditions: higher = more signal;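 further: score merges spot fluorescence at 667nm with spot signal to noise ratio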
SMILES,composite z-score [1],composite z-score [2],composite z-score [3],composite z-score [4],composite z-score [5],composite z-score [6],composite z-score [7],z-score [8],composite z-score [9],composite z-score [10]
[N-]=[N+]=Nc1ccccc1[C@H]1OC(c2ccc(OCCCO)cc2)=N[C@@]1(Cc1ccccc1)C(=O)N1CCOCC1,0.875,0.992,0.184,0.698,1.57,1.84,1.22,-1.6 (inactive),1.52,0.0873
COc1ccccc1CN1C(=O)c2ccccc2[C@@]2(Cc3ccccc3N(CCCN(C)C)C2=O)[C@@H]1c1ccc(CO)cc1,-0.302,-0.252,-0.0396,-0.0231,0.137,-0.141,0.0968,0.0544 (inactive),-0.201,-0.0645
O=C1O[C@@H](c2ccccc2)[C@@H](c2ccccc2)N2[C@@H](c3ccccc3OCCO)[C@]3(C(=O)Nc4ccccc43)[C@@H](C(=O)O)[C@H]12,-0.229,-0.0324,0.0301,0.551,0.522,1.57,1.12,-1.84 (inactive),-0.0073,0.0524
COC(=O)[C@@]1(Cc2ccccc2)[C@H]2c3cc(C(=O)N(C)C)n(CCc4c[nH]c5ccc(O)cc45)c3C[C@H]2CN1C(=O)c1ccccc1,0.808,-0.0685,0.0518,0.188,0.832,-0.198,1.29,0.688 (inactive),1.21,-0.191
O=C1C2C=CC(C(O)c3ccc(-c4ccccc4)s3)N(Nc3ccccc3)C2C(=O)N1c1ccccc1 (stereo not given),-0.288,-0.109,0.198,0.44,1.61,2,1.33,-2.89 (inactive),1.62,-0.0618
COCCOC(=O)N1C(=O)[C@@]2(c3cc(C#CC4(O)CCCCCC4)ccc31)[C@H](c1ccccc1OCCO)N1[C@H](c3ccccc3)[C@H](c3ccccc3)OC(=O)[C@H]1[C@@H]2C(=O)N1CCc2cc(OC)c(OC)cc2C1,-0.207,0.788,-0.0685,0.542,1.03,1.6,1.19,-0.658 (inactive),0.223,0.177
COC(=O)c1c2oc(c1C(=O)OC)C(=O)N[C@@H](C(C)C)Cn1cc(nn1)C1(CCCCC1)NC(=O)N[C@H](CO)CC2,-0.458,0.104,-0.124,0.471,-0.178,0.356,0.859,-0.965 (inactive),-0.0464,0.0881
COCCCNC(=O)[C@]1(Cc2ccccc2)N=C(c2ccc(OCCCO)cc2)O[C@@H]1c1ccccc1CN=[N+]=[N-],0.134,0.719,0.0584,1.03,1.49,1.87,0.837,-2.22 (inactive),0.88,-0.156
CCCC(=O)N(CCc1c[nH]c2ccccc12)[C@@H]1CC(C(=O)NCCO)=C[C@H](Oc2c(I)cc(CO)cc2OC)[C@H]1O,-0.279,0.809,-0.0692,0.187,-0.11,-0.0724,0.315,-0.667 (inactive),-0.0945,-0.214
C#CCNCc1ccccc1,-0.443,0.0591,-0.114,0.227,0.461,-0.358,0.0262,0.938 (inactive),-0.115,-0.236
CCOC(=O)C[C@H]1[C@H](OC(=O)c2cc3ccccc3oc2=O)[C@@H](NC(=O)CC(C)C)c2cc(OCCCO)ccc2N1C(=O)c1ccccc1,-0.26,0.478,-0.0327,0.667,0.3,-0.0698,0.397,-0.332 (inactive),0.128,0.0373
CC(C)CNC(=O)[C@@]1(Cc2ccccc2I)c2ccccc2C(=O)N(Cc2ccccc2C(F)(F)F)[C@H]1c1ccc(CO)cc1,0.0085,0.0038,-0.118,-0.128,-1.46,0.89,-0.13,0.49 (inactive),-0.374,-0.236
COC(=O)c1c(CC[C@@H](CO)NC(=O)NCCc2c[nH]c3ccccc23)oc(C(=O)Cc2ccccc2)c1C(=O)OC,-0.379,0.488,0.0858,0.203,0.0378,-0.0379,0.939,1.49 (inactive),0.224,0.0036
C=C(/C(=C/C[C@H](OC(C)=O)c1ccc(OCCO)cc1)c1cc(C(=O)OC)ccc1OC)C(C)C,-0.183,0.585,-0.145,0.41,0.219,1.17,0.376,-0.863 (inactive),0.388,-0.175
CCCNC(=O)[C@@H]1c2ccccc2C(=O)N(Cc2ccccc2OC)[C@H]1c1ccc(CO)cc1,-0.148,1.34,-0.0058,0.479,0.901,1.66,0.977,-2.3 (inactive),0.274,-0.201
O=C1OCCC/C=C\[C@H]2OC34C=CCN(c5ccc6ccccc6c5)C(=O)[C@H]3N(CCCCCO)C(=O)[C@@H]4C12 (stereo not given in full),0.149,-0.763,-0.195,-0.759,-0.367,-0.634,-0.773,0.815 (inactive),-0.602,-0.169
CCCC=C(CCC)[C@@H](NS(=O)(=O)c1ccc(Cl)cc1)c1ccc(C(=O)OC)cc1,-0.172,-0.114,-0.0841,0.484,0.41,-0.194,0.866,2.58 (inactive),0.0699,-0.236
O=C1C2C=CC(C(O)C=Cc3ccc([N+](=O)[O-])cc3)N(Nc3ccccc3F)C2C(=O)N1c1ccccc1 (stereo not given),0.133,0.537,0.0135,1.03,1.51,1.39,1.16,0.477 (inactive),1.11,0.0274
C=C(/C(=C/C[C@H](OC(=O)c1ccncc1)c1ccc(OCCO)cc1)c1cc(C(=O)OC)ccc1OC)C(C)C,-0.0836,0.362,-0.134,0.607,-0.478,0.892,0.781,6.19 (inactive),0.87,-0.0994
C=C(C(=O)CC[C@H](OC(C)=O)c1ccccc1OCCO)C(C)C,-0.214,-1.03,-0.0985,0.317,-0.926,-0.49,-0.862,-4.37 (inactive),-0.327,0.0854
CCOC(=O)C[C@H]1[C@H](OC(=O)c2ccc(C(=O)c3ccccc3)cc2)[C@@H](NC(=O)c2ccccc2)c2cc(OCCCO)ccc2N1C(=O)c1ccccc1,-0.481,0.0554,-0.0376,0.683,0.783,0.636,0.935,-1.48 (inactive),0.204,0.0053
C=C(C)[C@@H]1CC=C(C(O)C2C=CC3C(=O)NC(=O)C3N2Nc2ccc(Cl)cc2Cl)CC1 (stereo not given in full),0.917,0.403,0.0095,0.117,1.42,1.35,0.953,1.3 (inactive),1.2,-0.0645
COc1ccc([Si](C)(C)[C@@H]2[C@@H](CC(=O)N3Cc4ccccc4C[C@H]3CO)O[C@]3(C(=O)N(Cc4cccc(N5CCC5=O)c4)c4ccccc43)[C@H]2C)cc1,-0.0762,0.3,-0.07,0.507,0.596,0.592,1.22,-1.07 (inactive),0.113,0.35
